This is an account of results in PMC12136788.

The chains are these.
T1: UNK ZnF1-6 (called full-length) (human, UniProt Q9C0B0 30-357)
T1 sequence: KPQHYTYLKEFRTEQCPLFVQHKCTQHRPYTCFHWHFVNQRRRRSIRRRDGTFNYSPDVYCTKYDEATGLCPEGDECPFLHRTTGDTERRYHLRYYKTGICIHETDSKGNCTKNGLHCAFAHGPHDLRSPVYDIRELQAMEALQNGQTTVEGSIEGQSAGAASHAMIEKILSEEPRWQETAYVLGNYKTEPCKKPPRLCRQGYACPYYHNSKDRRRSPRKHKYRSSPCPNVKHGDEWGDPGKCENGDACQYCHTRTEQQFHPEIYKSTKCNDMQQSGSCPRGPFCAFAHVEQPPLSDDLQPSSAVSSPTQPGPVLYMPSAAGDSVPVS

B1: chr3:185917260:185917361:-|3pUTR|ENSG00000136527|msi1|FALSE|unique (ssRNA)
RNA: GGGAGUUCUACAGUCCGACGAUCUGGCAAAAAGCAACAAUAAACAGUUUGAUUUUUACUUUUCUUUCUAACAUAUCAAUGCUUAGCAGAACUAUUCAGAUUGUCAGUAGUAAAUUUAAAGACAAAUGCCCGUUUUCCUCCAGUCAACAGAGGAUUGAGCAUCA
B2: chr8:17299120:17299221:-|3pUTR|ENSG00000003987|unk|total|mutant (ssRNA)
RNA: GGGAGUUCUACAGUCCGACGAUCUCCUCAUUAUUUAAAAAUGCUAAACCUUGUAUCUCACUUUUUCUCUAACACUGAUUUAACCGCUAACGAGGCCGAAGCAACAUUCAUUCUCCUGGUCUUACAUAUGAAUUUAAGUAUCAGCAACAGAGGAUUGAGCAUCA
B3: chr12:21491601:21491717:-|CDS|ENSG00000004700|unk|FALSE|unique (ssRNA)
RNA: GGGAGUUCUACAGUCCGACGAUCGCUGCCUCCCAUAGCUCUAACUGAGGAACUGGAUUCUAUAACCAGUGAGCUACAUGCAGUAGAAAUUCAAAUUCAAGAACUUACGGAAAGGCAACAAGAGCUUAUUCAGAAAAAAAAAGUCAACAGAGGAUUGAGCAUCA
B4: chr9:130903550:130903651:-|3pUTR|ENSG00000130720|msi1|total|mutant (ssRNA)
RNA: GGGAGUUCUACAGUCCGACGAUCAAAUACCCGGCAUUAUGGGGACAGAGAGCAGGGGGCAGACAGCACCCCUGGAGUCCUCCCCGCAGAUCGUGGGGAACGUCAGGUCUCUCUGAGGUCAGGUCUGAGGCCAGUAUCCUCCAGCAACAGAGGAUUGAGCAUCA
B5: chr1:113590523:113590624:+|CDS|ENSG00000081026|unk|FALSE|unique (ssRNA)
RNA: GGGAGUUCUACAGUCCGACGAUCUCAUCUGACUGGAUGAAGACUGUUCCAAGUUACAACCAAACAAAUAGCUCCAUGGACUUUAGAAAUUAUAUGAUGAGAGAUGAGACUCUGGAACCACUGCCCAAAAACUGGGAAAUGGCCCAACAGAGGAUUGAGCAUCA
B6: chr4:127885990:127886091:+|CDS|ENSG00000142731|msi1|FALSE|unique (ssRNA)
RNA: GGGAGUUCUACAGUCCGACGAUCAUUACUUAUCGGGAGACCACCCUUCGACACUGACACAGUCAAGAACACAUUAAAUAAAGUAGUAUUGGCAGAUUAUGAAAUGCCAUCUUUUUUGUCAAUAGAGGCCAAGGACCUUAUUCACAACAGAGGAUUGAGCAUCA
B7: chr8:23842656:23842757:-|3pUTR|ENSG00000159167|msi1|total|mutant (ssRNA)
RNA: GGGAGUUCUACAGUCCGACGAUCCCCCAAACUUAUGGACACUGCCUCCGCCUCUUGGAAAUCAGGCCGACCAUAUUCUAAGUCCGACUCUUCCCCUCCCUCCCACACUUCCCACCCCCAGGCAAGGCUGACUUCUCUGAAUCACAACAGAGGAUUGAGCAUCA
B8: ENSG00000070961:be:win_3851|3pUTR|ENSG00000070961|bound_else_gene|NA|bound_elsewhere_windowed (ssRNA)
RNA: GGGAGUUCUACAGUCCGACGAUCUUUUUGGGGGGUGGGAGAAAUGAACUGACAGAUAAACAGUAACUCAGCGUAAGUGACCUGUGGAUCAUCAGUAGUACCCAAGCAUGGUCCUGAACAGUGUAUUAGCAGAGCUUUAGUUUACAACAGAGGAUUGAGCAUCA
B9: chr19:34227675:34227687:+|3pUTR|ENSG00000257103|msi1_unk|FALSE|overlapping (ssRNA)
RNA: GGGAGUUCUACAGUCCGACGAUCUUAAAACAUGAGCAUUAAAUAUAUUUGGAAUAGCAGAAGGUUAAGUAAUUUCUUAUGUAUAGUUAAACUAAAGCAGUACUUCAGUGGGACUUAACAAGUAUUUUUUCAUCACUGAAAGGUCAACAGAGGAUUGAGCAUCA
B10: chr19:51415897:51416167:-|CDS|ENSG00000142512|control|control|control (ssRNA)
RNA: GGGAGUUCUACAGUCCGACGAUCGCCACACUGAGCUGGGUCCUGCAGAACAGAGUCCUCUCCUCGUCCCAUCCCUGGGGCCCUAGACCCCUGGGGCUGGAGCUGCCCGGGGUGAAGGCUGGGGAUUCAGGGCGCUACACCUGCCAACAGAGGAUUGAGCAUCA
B11: chr1:180199467:180199568:+|3pUTR|ENSG00000116260|msi1|FALSE|unique (ssRNA)
RNA: GGGAGUUCUACAGUCCGACGAUCCACAGGAACAAUUUCCUCAAGGAGACAGUGGCAUGGAGCUUUGAAAGACGAGUAGGUGUUAGCAAGGAAAUAAGGAGGAACGGGGGUUACGGGCAGAGGAGAAAGCACAUGCCAAGUCAGCAACAGAGGAUUGAGCAUCA
B12: chr15:55376998:55377117:-|CDS|ENSG00000260916|unk|total|mutant (ssRNA)
RNA: GGGAGUUCUACAGUCCGACGAUCUAUCUAUAUUGGAACUGCCAGUGAUGAUUCUGAUAUUGUUACCCUUGAGCCACCUAAGUCCGAAGAAAUUGGAAAUCAAGAAGUUGUCAUUGUUGAAGAAGCACAGAGUUCAGAAGACUUCAACAGAGGAUUGAGCAUCA
B13: chr15:63774837:63774950:-|CDS|ENSG00000103657|unk|FALSE|unique (ssRNA)
RNA: GGGAGUUCUACAGUCCGACGAUCGUAACAACAUUUCUUAAAGGAGUCACUAUUCCUAAUUCUGGGGCAGACACUUUAGGUCGUAGAUUAGCUUCUGAGUUGCUGCUUGGUUUGGCAGCUCAACGAGGCUCAUUGCGAUAUCUUCAACAGAGGAUUGAGCAUCA
B14: chr12:68660398:68660499:+|3pUTR|ENSG00000127314|msi1|total|mutant (ssRNA)
RNA: GGGAGUUCUACAGUCCGACGAUCUUGAGGUGGCCAAAUGUAAACUAAAAGCCUUAAUUAAAGUGGUGCAAUUUUGUAUAACUCCGCAUCAGCCGUUCAAUAAAUUUGGAUUGCCAUGCAAGGGCUUGCAUUAUAAUUACUUGCCAACAGAGGAUUGAGCAUCA
B15: chr5:103029089:103029184:+|3pUTR|ENSG00000145730|msi1_unk|FALSE|overlapping (ssRNA)
RNA: GGGAGUUCUACAGUCCGACGAUCAACCAAGCUUUGAUUUAGAUUGAGUAAGAUUUACCCAGAAUGUCAGAUUCCUUUCCCUUUAGCACGUUUAAAGUUCUGUGUAUUUAAUUGUAAACUGUACUAGUCUGUGUGGGACUGUACCAACAGAGGAUUGAGCAUCA
B16: chr2:32415436:32415554:+|CDS|ENSG00000115760|unk|FALSE|unique (ssRNA)
RNA: GGGAGUUCUACAGUCCGACGAUCUGGGACUUUGGUUCAGUGCUUGAGGCUGCCAAAGUUUGCAGAGGAGGAGAAUCUUUGUAUAGACUCAAUAACUCCUUGUGCUGACGGAAUUCAUUUGUUGGUAGGACUGCGGACAUGCCCCAACAGAGGAUUGAGCAUCA
B17: chr1:43978039:43978149:+|3pUTR|ENSG00000117410|unk|total|mutant (ssRNA)
RNA: GGGAGUUCUACAGUCCGACGAUCGGCCGUGCCUCACUUUUAUUUAUUGCUGGUUUUCCUGGGACAGCUGGAGCUGUGUCCCUCCGCCUUUCAGAGGCUUGGUGUUCAGGGCCCUCCCUGCACUCCCCUCUUGCUGCGUGUUGACAACAGAGGAUUGAGCAUCA
B18: ENSG00000107863:be:win_5401|CDS|ENSG00000107863|bound_else_gene|NA|bound_elsewhere_windowed (ssRNA)
RNA: GGGAGUUCUACAGUCCGACGAUCAGACAUACACUAGGAGGGCACAGAGAUGCUACCGAAAUCAGCGUUUUGAAUUUUUGGAAAGUGCAUGAGCAGAGCGGGGAGAGAGAAUCUGAACUUUCAGCUGUAAACCGGUUAAAACCACAACAGAGGAUUGAGCAUCA
B19: ENSG00000156976:stop:overlap|stop_codon|ENSG00000156976|stop_codon|NA|stop_codon (ssRNA)
RNA: GGGAGUUCUACAGUCCGACGAUCCUUUGGUUAUAAAUUAUGAUCUACCUACCAAUCGUGAAAACUAUAUUCACAGGAGUCGAUAGCAGCAGUUGGUGACGAGAUGGCACUCAGAAACGGCGUUGACGUAAUUUAGGACGUGGACAACAGAGGAUUGAGCAUCA
B20: chr2:159967538:159967678:-|CDS|ENSG00000153246|control|control|control (ssRNA)
RNA: GGGAGUUCUACAGUCCGACGAUCUAGUGAAGAGUGUUCAGUUUCUAUGCCUAGUAUCUGUAAGCGAAAAAAGGUUUGGCUCAUAGAGAAAAAGAAAGAUACACCAAAACAACAUGGAACGUGUCCCAAAGGAUGGCUAUAUUUCAACAGAGGAUUGAGCAUCA
B21: ENSG00000187498:stop:overlap|stop_codon|ENSG00000187498|stop_codon|NA|stop_codon (ssRNA)
RNA: GGGAGUUCUACAGUCCGACGAUCAGGUGAACCGGGACCUCCUGGAUUGCCAGGCUCCGUGGGGUCUCCAGGAGUUCCAGGAAUAGGCCCCCCUGGAGCUAGGGGUCCCCCUGGAGGACAGGGACCACCGGGGUUGUCAGGCCCCAACAGAGGAUUGAGCAUCA
B22: chr10:71816642:71816777:-|3pUTR|ENSG00000197746|msi1_unk|total|mutant (ssRNA)
RNA: GGGAGUUCUACAGUCCGACGAUCUUGUUUGGGGUUCUGUGGGUUUGGGUGGGAAGAGGGCCAUCUGCCUGAAUGUAACCUGCCCGCUCUCCGAAGGCCCUGCGGGCCUGGCUUGUGUGAGCGUGUGGACAGUGGUGGCCGCGCCAACAGAGGAUUGAGCAUCA

Over roughly 5,800 sequences, “enrichment r” has its median near 0.68; the highest 2% begin near 11. The list is a sample of the results.

In this assay the target is T1, UNK ZnF1-6 (called full-length). The assay can be described thus: nsRBNS (natural sequence RNA bind-n-seq); RBNS binding buffer (assumed for nsRBNS): 25 mM Tris pH 7.5, 150 mM KCl, 3 mM MgCl2, 0.01% Triton X-100, 500 ug/ml BSA, 20 U/ml SUPERase-In, 4 C; UNK is unkempt and MSI1 is Musashi-1; names of the RNAs are library labels; protein concentration not given here; high values mean tight binding.
In the case of B1, the binding signal came out at 0.751 enrichment R.
In the case of B2 it was 0.98 enrichment R.
In the case of B3 it was 0.594 enrichment R.
As for B4, the figure is 0.72 enrichment R; as for B5, 1.15 enrichment R.
B6: the binding signal was determined as 1.26 enrichment R.
As for B7, the figure is 1.07 enrichment R; as for B8, 1.18 enrichment R; as for B9, 1.37 enrichment R.
As for B10, the figure is 0.641 enrichment R; as for B11, 1.51 enrichment R; as for B12, 0.258 enrichment R.
As to B13, the binding signal amounted to 0.542 enrichment R.
For B14, the binding signal came out at 0.352 enrichment R.
As for B15, the figure is 1.16 enrichment R; as for B16, 0.624 enrichment R; as for B17, 0.779 enrichment R.
The molecule B18 yielded a binding signal of 0.693 enrichment R.
In the case of B19 it was 0.52 enrichment R; in that of B20, 0.378 enrichment R.
As for B21, the figure is 0.745 enrichment R; as for B22, 0.901 enrichment R.
